Experimental data published in the supplement of paper PMC9262897, “Low-cost anti-mycobacterial drug discovery using engineered E. coli” (Nature Communications, 2022).
Structures can show the parent of a compound that is named as a salt. ± gives the standard deviation of the averaged measurements.

The compounds below were run on E. coli TESEC Alr+ wild-type control (assay: growth (OD600 after 10 h); higher = more growth (less inhibition)). Details: compound 0.1 mM; raw OD600 reference: median of DMSO wells 0.49, cell-free background 0.052.
Method: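 TESEC Mtb Alr E. coli (ΔaraC ΔtolC ΔentC Δalr ΔdadX, arabinose-inducible Mtb Alr) or the Alr+ wild-type control strain, grown in defined M9-fructose medium without D-alanine in 96-well plates with Prestwick library compounds at 0.1 mM and 1% DMSO. Low Alr induction is 0.1 µM arabinose and high induction is 10 mM arabinose.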

| Compound | growth |
| --- | --- |
| CCN(CC)C(=O)/C(C#N)=C/c1cc(O)c(O)c([N+](=O)[O-])c1 [Entacapone] | 0.144 ± 0.02 |
| COc1ccc2[nH]c([S+]([O-])Cc3ncc(C)c(OC)c3C)nc2n1 (stereo not given) [Tenatoprazole] | 0.35 ± 0.01 |
| CCCC1O[C@@H]2C[C@H]3[C@@H]4CCC5=CC(=O)C=C[C@]5(C)[C@H]4[C@@H](O)C[C@]3(C)[C@]2(C(=O)CO)O1 (stereo not given in full) [Budesonide] | 0.449 ± 0.02 |
| CC1(C)[C@H](C(=O)O)N2C(=O)C[C@H]2S1(=O)=O [Sulbactam] | 0.533 ± 0.06 |
| c1ccc2c(c1)CCCC2C1=NCCN1 (stereo not given) [Tetrahydrozoline hydrochloride] | 0.479 ± 0.063 |
| N[C@@H](C(=O)N[C@@H]1C(=O)N2C(C(=O)O)=C(Cl)CS[C@H]12)c1ccccc1 [Cefaclor hydrate] | 0.489 ± 0.033 |
| C[C@]12CCC(=O)C=C1C=C[C@@H]1[C@@H]2CC[C@@]2(C)[C@H]1CC[C@@]21CCC(=O)O1 [Canrenone] | 0.282 ± 0.014 |
| Cc1ccnc(NS(=O)(=O)c2ccc(N)cc2)n1 [Sulfamerazine] | 0.515 ± 0.075 |
| O=C1c2ccccc2S(=O)(=O)N1CCCCN1CCN(c2ncccn2)CC1 [Ipsapirone] | 0.551 ± 0.04 |
| CCn1cc(C(=O)O)c(=O)c2ccc(C)nc21 [Nalidixic acid sodium salt] | 0.0678 ± 0.0015 |
| Nc1ccc(C(=O)O)c(O)c1 [4-aminosalicylic acid] | 0.545 ± 0.044 |
| O=c1[nH]cnc2c1ncn2[C@H]1CC[C@@H](CO)O1 [Didanosine] | 0.503 ± 0.045 |
| Cc1ncc([N+](=O)[O-])n1CC(C)O (stereo not given) [Secnidazole] | 0.4475 ± 0.003 |
| CC(=O)Nc1ccc(O)cc1 [Acetaminophen] | 0.559 ± 0.083 |
| CO[C@@]1(NC(=O)Cc2cccs2)C(=O)N2C(C(=O)O)=C(COC(N)=O)CS[C@@H]21 [Cefoxitin sodium salt] | 0.0458 ± 0.00061 |
| CCC1(C)CC(=O)NC1=O (stereo not given) [Ethosuximide] | 0.436 ± 0.043 |
| NS(=O)(=O)Cc1noc2ccccc12 [Zonisamide] | 0.453 ± 0.018 |
| CCN1C(=O)NC(c2ccccc2)C1=O (stereo not given) [Ethotoin] | 0.448 ± 0.012 |
| C=C1c2c(Cl)ccc(O)c2C(O)=C2C(=O)[C@]3(O)C(O)=C(C(N)=O)C(=O)[C@@H](N(C)C)[C@@H]3[C@@H](O)[C@H]12.O=C(O)c1cc(S(=O)(=O)O)ccc1O [Meclocycline sulfosalicylate] | 0.05223 ± 0.00012 |
| CC(C)(C)NCC(O)c1cc(O)cc(O)c1 (stereo not given) [Terbutaline hemisulfate] | 0.504 ± 0.051 |

| Compound | growth |
| --- | --- |
| Cc1cc(NC(=O)C2=C(O)c3ccccc3S(=O)(=O)N2C)no1 [Isoxicam] | 0.47 ± 0.018 |
| CC[C@H]1OC(=O)[C@H](C)[C@@H](O[C@H]2C[C@@](C)(OC)[C@@H](O)[C@H](C)O2)[C@H](C)[C@@H](O[C@@H]2O[C@H](C)C[C@H](N(C)C)[C@H]2O)[C@](C)(O)C[C@@H](C)[C@@H]2N[C@@H](COCCOC)O[C@H]([C@H]2C)[C@]1(C)O [Dirithromycin] | 0.0524 ± 0.00093 |
| CC(=O)O[C@@]12CO[C@@H]1C[C@H](O)[C@@]1(C)C(=O)[C@H](O)C3=C(C)[C@@H](OC(=O)[C@H](O)[C@@H](NC(=O)OC(C)(C)C)c4ccccc4)C[C@@](O)([C@@H](OC(=O)c4ccccc4)[C@H]21)C3(C)C [Docetaxel] | 0.614 ± 0.12 |
| COc1ccc2[nH]c([S+]([O-])Cc3ncc(C)c(OC)c3C)nc2c1 (stereo not given) [Omeprazole] | 0.409 ± 0.01 |
| CC1(C)S[C@@H]2[C@H](NC(=O)[C@H](C(=O)O)c3ccsc3)C(=O)N2[C@H]1C(=O)O [Ticarcillin sodium] | 0.577 ± 0.095 |
| CC(N)CCCC(C)(C)O (stereo not given) [Heptaminol hydrochloride] | 0.501 ± 0.054 |
| CN(C)CCCN1c2ccccc2Sc2ccccc21 [Promazine hydrochloride] | 0.523 ± 0.031 |
| C[C@H](O)C(=O)Nc1c(I)c(C(=O)NC(CO)CO)c(I)c(C(=O)NC(CO)CO)c1I [Iopamidol] | 0.465 ± 0.036 |
| CN[C@H]1CC[C@@H](c2ccc(Cl)c(Cl)c2)c2ccccc21 [Sertraline] | 0.0502 ± 0.00068 |
| CCOc1ccccc1OCC1CNCCO1 (stereo not given) [Viloxazine hydrochloride] | 0.539 ± 0.074 |
| CC(=O)OCC(=O)[C@@]1(O)CC[C@H]2[C@@H]3CCC4=CC(=O)CC[C@]4(C)[C@@]3(F)[C@@H](O)C[C@@]21C [Fludrocortisone acetate] | 0.459 ± 0.028 |
| CSc1ccc2c(c1)N(CCC1CCCCN1C)c1ccccc1S2 (stereo not given) [Thioridazine hydrochloride] | 0.0484 ± 0.00036 |
| OCc1cc(C(O)CNCCCCCCOCCCCc2ccccc2)ccc1O (stereo not given) [Salmeterol] | 0.399 ± 0.032 |
| Clc1ccc(COC(Cn2ccnc2)c2ccc(Cl)cc2Cl)c(Cl)c1 (stereo not given) [Miconazole] | 0.137 ± 0.03 |
| Nc1ccc(S(=O)(=O)Nc2ccccn2)cc1 [Sulfapyridine] | 0.449 ± 0.0039 |
| C=C(CC)C(=O)c1ccc(OCC(=O)O)c(Cl)c1Cl [Ethacrynic acid] | 0.374 ± 0.014 |
| CC(=O)CCCCn1c(=O)c2c(ncn2C)n(C)c1=O [Pentoxifylline] | 0.489 ± 0.096 |
| CCCCOc1cc(C(=O)OCCN(CC)CC)ccc1N [Benoxinate hydrochloride] | 0.476 ± 0.024 |
| NC[C@H]1O[C@H](O[C@H]2[C@H](O)[C@@H](O[C@H]3O[C@H](CO)[C@@H](O)[C@H](N)[C@H]3O)[C@H](N)C[C@@H]2N)[C@H](N)C[C@@H]1O [Tobramycin] | 0.04933 ± 0.00049 |
| CCN(CC)C(=O)N1CCN(C)CC1 [Diethylcarbamazine citrate] | 0.549 ± 0.066 |
